Test results as given in PubChem BioAssay (EPA / NIEHS).
The source made the active and inactive calls. How the source made its calls: active means hit-call score of the fitted dose curve at least 0.9, where 1 is the maximum; inactive means score below 0.9.

Assays:
[1] = ATG_CRE_CIS: Attagene CIS-FACTORIAL HepG2 Assay for human cAMP Responsive Element (CRE) binding protein 3 (AID 2282926); settings: HepG2 CRE cis-reporter, Attagene multiplexed mRNA; actives raise or lower the signal
In short: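 Endogenous CRE-binding activity in HepG2 is reported through a cis-regulated transfected reporter. Following a day of exposure, mRNA levels are determined by reverse transcription PCR and fluorescent fragment analysis; fits run in both directions versus DMSO.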

[2] = target: CCAAT/enhancer-binding protein beta (Homo sapiens) (UniProt P17676); experiment: ATG_C_EBP_CIS: Attagene CIS-FACTORIAL HepG2 Assay for human CCAAT/Enhancer Binding Protein (C/EBP) beta (AID 2282927); settings: HepG2 Attagene cis-factorial transcription factor reporter; actives raise or lower the signal
CCAAT/enhancer-binding protein beta (Homo sapiens), sequence (P17676 whole entry, looked up): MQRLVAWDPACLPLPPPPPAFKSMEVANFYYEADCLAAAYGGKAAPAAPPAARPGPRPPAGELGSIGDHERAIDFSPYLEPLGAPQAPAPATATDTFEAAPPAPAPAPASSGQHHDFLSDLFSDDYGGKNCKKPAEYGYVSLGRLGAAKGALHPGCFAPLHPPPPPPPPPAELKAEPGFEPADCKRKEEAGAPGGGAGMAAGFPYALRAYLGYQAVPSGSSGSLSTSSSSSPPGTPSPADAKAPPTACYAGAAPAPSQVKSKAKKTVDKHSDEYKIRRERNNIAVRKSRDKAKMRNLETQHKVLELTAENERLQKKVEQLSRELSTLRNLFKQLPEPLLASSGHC
In short: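 HepG2 transiently transfected with multiplexed reporter units under cis-regulatory promoters reporting endogenous C/EBPb activity. After 24 h exposure, reporter mRNA assayed by RT-PCR, fluorescent labelling, HpaI digestion and capillary electrophoresis; bidirectional fitting versus DMSO.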

[3] = ATG_CMV_CIS: Attagene CIS-FACTORIAL HepG2 Assay for human CMV (Internal Marker) (AID 2282928); settings: HepG2 CMV promoter reporter, transcription factor profiling; actives raise or lower the signal;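 further: endpoint acts as a background internal control marker rather than a target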
In short: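 CMV internal-marker background readout in transiently transfected HepG2 cells bearing cis-regulated reporter units. Reporter mRNA is measured 24 h after dosing by RT-PCR and capillary electrophoresis, with bidirectional fitting against DMSO.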

[4] = ATG_DR4_LXR_CIS: Attagene CIS-FACTORIAL HepG2 Assay for human Liver X Receptor (LXR), DR4 submotif (AID 2282929); settings: HepG2 Attagene DR4 cis-reporter, mRNA transcription; actives raise or lower the signal
In short: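 Total RNA from 24 h-treated, MRTU-transfected HepG2 cells underwent reverse transcription, PCR, fluorescent primer extension and restriction digestion before capillary electrophoresis. Both increases and decreases in reporter signal were fitted against DMSO.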

[5] = target: Aryl hydrocarbon receptor (Homo sapiens) (UniProt P35869); experiment: ATG_Ahr_CIS: Attagene CIS-FACTORIAL HepG2 Assay for human Aryl Hydrocarbon Receptor (Ahr) (AID 2282930); settings: HepG2 AhR cis-factorial reporter transcription; actives raise or lower the signal
Aryl hydrocarbon receptor (Homo sapiens), sequence (P35869 whole entry, looked up): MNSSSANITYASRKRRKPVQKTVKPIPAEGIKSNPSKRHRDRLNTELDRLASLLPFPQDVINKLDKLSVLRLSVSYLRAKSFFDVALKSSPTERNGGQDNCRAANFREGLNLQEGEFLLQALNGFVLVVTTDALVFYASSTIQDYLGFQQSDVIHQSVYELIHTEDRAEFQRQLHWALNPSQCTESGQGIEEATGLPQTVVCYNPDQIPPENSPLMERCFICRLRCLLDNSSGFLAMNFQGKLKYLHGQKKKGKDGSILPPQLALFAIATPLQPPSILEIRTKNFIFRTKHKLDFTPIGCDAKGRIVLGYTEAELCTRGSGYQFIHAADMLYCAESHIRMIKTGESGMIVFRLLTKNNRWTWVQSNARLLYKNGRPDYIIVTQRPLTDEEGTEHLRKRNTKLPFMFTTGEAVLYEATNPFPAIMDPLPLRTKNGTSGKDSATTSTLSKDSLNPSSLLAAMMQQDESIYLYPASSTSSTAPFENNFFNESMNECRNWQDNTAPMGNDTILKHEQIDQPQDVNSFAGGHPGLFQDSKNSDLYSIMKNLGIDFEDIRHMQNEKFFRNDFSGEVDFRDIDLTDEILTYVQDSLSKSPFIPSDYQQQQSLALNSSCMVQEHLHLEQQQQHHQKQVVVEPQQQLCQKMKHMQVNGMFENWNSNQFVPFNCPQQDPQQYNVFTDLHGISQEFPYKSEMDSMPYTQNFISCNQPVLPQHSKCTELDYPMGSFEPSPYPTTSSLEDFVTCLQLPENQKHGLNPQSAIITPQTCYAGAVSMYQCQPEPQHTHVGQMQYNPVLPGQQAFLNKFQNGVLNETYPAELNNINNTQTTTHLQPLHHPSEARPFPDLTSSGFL
In short: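 HepG2 cells transiently transfected with cis-element-driven multiplexed reporter units; endogenous AhR activity read as reporter mRNA 24 h after dosing, via RT-PCR, 6-FAM labelling, HpaI digestion and capillary electrophoresis. Bidirectional fit relative to DMSO.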

[6] = ATG_AP_1_CIS: Attagene CIS-FACTORIAL HepG2 Assay for human Activator Protein 1 (AP-1) (AID 2282931); settings: HepG2 Attagene cis-factorial AP-1 reporter mRNA; actives raise or lower the signal
In short: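 HepG2, transient cis-reporter transfection; 24 h; readout RT-PCR/CE fluorescence; DMSO baseline, gain and loss fitted.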

[7] = ATG_AP_2_CIS: Attagene CIS-FACTORIAL HepG2 Assay for human Activator Protein 2 (AP-2) (AID 2282932); settings: HepG2 AP-2 cis-reporter, Attagene transcription factor profiling; actives raise or lower the signal
In short: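 HepG2 cells transiently transfected with cis-element reporter units and exposed for 24 h. Reporter mRNA measured by RT-PCR, FAM labelling, HpaI digestion and capillary electrophoresis. Changes in either direction fitted relative to DMSO.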

[8] = ATG_BRE_CIS: Attagene CIS-FACTORIAL HepG2 Assay for human Bone Morphogenetic Protein (BMP) Response Element (BRE) (AID 2282933); settings: HepG2 BMP response element reporter, Attagene transcription factor profiling; actives raise or lower the signal
In short: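 Endogenous transcription factor activity read in transiently transfected HepG2 cells after 24 h chemical exposure. Bidirectional curve fitting against DMSO; readout is reporter transcript level by RT-PCR with capillary electrophoresis of labelled products.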

[9] = target: Retinoic acid receptor alpha (Homo sapiens) (UniProt P10276); experiment: ATG_DR5_RAR_CIS: Attagene CIS-FACTORIAL HepG2 Assay for human Retinoic Acid Receptor Alpha (RARE), DR5 submotif (AID 2282934); settings: HepG2 Attagene cis-factorial RARE DR5 reporter, mRNA; actives raise or lower the signal;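 on AC50: reporter responds to endogenous RAR alpha beta and gamma in HepG2 not RARA alone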
Retinoic acid receptor alpha (Homo sapiens), sequence (P10276 whole entry, looked up): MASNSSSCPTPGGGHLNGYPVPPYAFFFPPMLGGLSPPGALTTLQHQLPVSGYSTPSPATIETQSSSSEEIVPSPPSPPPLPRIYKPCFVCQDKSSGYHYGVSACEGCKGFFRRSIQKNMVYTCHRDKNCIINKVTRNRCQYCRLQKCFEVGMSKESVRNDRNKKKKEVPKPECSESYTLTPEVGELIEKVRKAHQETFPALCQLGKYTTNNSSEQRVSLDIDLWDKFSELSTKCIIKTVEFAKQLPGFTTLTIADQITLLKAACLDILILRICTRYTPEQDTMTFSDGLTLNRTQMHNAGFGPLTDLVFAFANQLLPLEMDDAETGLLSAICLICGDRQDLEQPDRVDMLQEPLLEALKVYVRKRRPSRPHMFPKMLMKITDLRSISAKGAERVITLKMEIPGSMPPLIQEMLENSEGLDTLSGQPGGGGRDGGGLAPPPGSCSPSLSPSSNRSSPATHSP
In short: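 HepG2 cells transiently transfected with multiplexed reporter units; DR5 cis-element drives reporter through endogenous transcription factors. After 24 h dosing, reporter mRNA quantified by RT-PCR, fluorescent labeling, HpaI digestion and capillary electrophoresis; bidirectional fitting versus DMSO.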

[10] = target: Transcription factor E2F1 (Homo sapiens) (UniProt Q01094); experiment: ATG_E2F_CIS: Attagene CIS-FACTORIAL HepG2 Assay for human E2F Transcription Factor 1 (AID 2282935); settings: HepG2 Attagene cis-reporter, E2F reporter RNA transcripts; actives raise or lower the signal
Transcription factor E2F1 (Homo sapiens), sequence (Q01094 whole entry, looked up): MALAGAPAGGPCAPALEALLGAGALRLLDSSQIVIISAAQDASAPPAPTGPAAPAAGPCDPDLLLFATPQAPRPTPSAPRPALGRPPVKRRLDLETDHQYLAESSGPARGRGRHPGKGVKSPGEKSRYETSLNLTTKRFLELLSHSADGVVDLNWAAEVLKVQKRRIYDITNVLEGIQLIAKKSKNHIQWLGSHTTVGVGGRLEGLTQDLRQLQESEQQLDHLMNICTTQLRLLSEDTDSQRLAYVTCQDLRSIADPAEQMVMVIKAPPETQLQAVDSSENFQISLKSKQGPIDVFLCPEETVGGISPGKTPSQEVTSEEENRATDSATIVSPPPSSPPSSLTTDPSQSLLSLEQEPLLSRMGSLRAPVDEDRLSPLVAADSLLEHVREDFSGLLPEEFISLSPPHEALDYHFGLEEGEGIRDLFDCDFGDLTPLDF
In short: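 Endogenous E2F1 activity read through cis-promoter reporter units transfected into HepG2. After 24 h compound treatment, reporter mRNA measured by RT-PCR, HpaI digestion and capillary electrophoresis. Bidirectional fit versus DMSO.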

[11] = ATG_E_Box_CIS: Attagene CIS-FACTORIAL HepG2 Assay for human Enhancer Box (E-box) (AID 2282936); settings: HepG2 E-box cis-reporter transcription, actives raise or lower the signal
In short: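 HepG2 cells transiently transfected with multiplexed cis-element reporter units, dosed 24 h; reporter mRNA quantified by RT-PCR, 6-FAM labelling, HpaI digestion and capillary electrophoresis. E-box (USF1) signal fitted bidirectionally vs DMSO.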

[12] = ATG_M_61_CIS: Attagene CIS-FACTORIAL HepG2 Assay for M61 Transcription Factor (Internal Marker) (AID 2282937); settings: HepG2 Attagene CIS-FACTORIAL M61 internal marker reporter; actives raise or lower the signal
In short: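 Transfect HepG2 with MRTUs; dose 24 h; isolate RNA; reverse-transcribe with DNase I treatment; PCR-amplify, FAM-label and cut with HpaI for 2 h at 37 C; resolve by CE. Bidirectional fitting against DMSO.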

[13] = ATG_EGR_CIS: Attagene CIS-FACTORIAL HepG2 Assay for human Early Growth Response 1 (EGR1) (AID 2282938); settings: HepG2 Attagene CIS-FACTORIAL EGR reporter mRNA; actives raise or lower the signal
In short: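 After a 24 h treatment of transiently transfected HepG2 cells, total RNA was reverse-transcribed and reporter sequences PCR-amplified, labelled and run on capillary electrophoresis. Reporters sit under cis-regulatory promoters sensing endogenous factors.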

[14] = ATG_M_19_CIS: Attagene CIS-FACTORIAL HepG2 Assay for M19 Transcription Factor (Internal Marker) (AID 2282939); settings: HepG2 Attagene CIS-FACTORIAL M19 internal marker reporter; actives raise or lower the signal
In short: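 Internal marker readout, fitted in both directions against DMSO, from HepG2 cells carrying transfected cis-element reporter constructs; RT-PCR and capillary electrophoresis of reporter mRNA after 24 h exposure.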

[15] = ATG_ERE_CIS: Attagene CIS-FACTORIAL HepG2 Assay for Estrogen Response Element (ERE) (AID 2282940); settings: HepG2 ERE cis-reporter, Attagene RNA transcript; actives raise or lower the signal
In short: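 After 24 h compound treatment, RNA from transfected HepG2 cells was reverse-transcribed, reporter cDNA PCR-amplified, FAM-labelled, HpaI-cut and resolved by capillary electrophoresis. ERE-driven cis reporter transcripts reflect endogenous factors; gain or loss scored against DMSO.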

[16] = ATG_Ets_CIS: Attagene CIS-FACTORIAL HepG2 Assay for human Erythroblast Transformation Specific (ETS) (AID 2282941); settings: HepG2 ETS cis-reporter transcription, actives raise or lower the signal
In short: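 HepG2 cells transfected with multiple cis-regulated reporter units measuring endogenous ETS-driven transcription, 24 h after dosing. Reporter mRNA quantified by RT-PCR with capillary electrophoresis; bidirectional fit relative to DMSO.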

[17] = target: Hepatocyte nuclear factor 3-beta (Homo sapiens) (UniProt Q9Y261); experiment: ATG_FoxA2_CIS: Attagene CIS-FACTORIAL HepG2 Assay for human Forkhead box A2 (FOXA2) (AID 2282942); settings: HepG2 cis-reporter transcription factor activity, 24 h; actives raise or lower the signal
Hepatocyte nuclear factor 3-beta (Homo sapiens), sequence (Q9Y261 whole entry, looked up): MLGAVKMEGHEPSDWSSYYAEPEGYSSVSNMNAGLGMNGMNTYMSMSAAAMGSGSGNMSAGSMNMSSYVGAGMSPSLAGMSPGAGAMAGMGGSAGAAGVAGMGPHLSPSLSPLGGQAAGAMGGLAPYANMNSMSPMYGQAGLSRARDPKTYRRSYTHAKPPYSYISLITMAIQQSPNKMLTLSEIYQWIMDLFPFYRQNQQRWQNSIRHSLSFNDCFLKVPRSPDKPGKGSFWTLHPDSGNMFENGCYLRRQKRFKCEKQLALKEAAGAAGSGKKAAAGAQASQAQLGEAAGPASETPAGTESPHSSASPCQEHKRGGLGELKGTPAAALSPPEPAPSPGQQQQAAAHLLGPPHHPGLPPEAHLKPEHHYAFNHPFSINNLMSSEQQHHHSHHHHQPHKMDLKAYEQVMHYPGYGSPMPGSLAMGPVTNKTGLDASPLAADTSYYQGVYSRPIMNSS
In short: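 24 h dosing of HepG2 bearing cis-reporter constructs; mRNA readout by RT-PCR/CE fluorescence; bidirectional fit, DMSO baseline.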

[18] = ATG_FoxO_CIS: Attagene CIS-FACTORIAL HepG2 Assay for human Forkhead box O (FoxO) (AID 2282943); settings: HepG2 Attagene cis-reporter, FoxO element, mRNA; actives raise or lower the signal
In short: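 HepG2 cells transiently transfected with cis-element-driven reporter units report endogenous FoxO activity. After 24 h chemical exposure, reporter mRNA quantified by RT-PCR, fluorescent labeling, HpaI digestion and capillary electrophoresis; bidirectional fit versus DMSO.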

[19] = ATG_GLI_CIS: Attagene CIS-FACTORIAL HepG2 Assay for human Zinc Finger Protein GLI1 (AID 2282945); settings: HepG2, Attagene cis-factorial reporter mRNA, GLI element; actives raise or lower the signal
In short: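 Transiently transfected HepG2 cells report endogenous transcription factor activity via cis-element-driven reporter units. After 24 h compound exposure, reporter mRNA was measured by RT-PCR with capillary electrophoresis; bidirectional fitting against DMSO baseline.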

[20] = ATG_GATA_CIS: Attagene CIS-FACTORIAL HepG2 Assay for human GATA Binding Protein (AID 2282944); settings: HepG2 GATA cis-element reporter, Attagene multiplex mRNA; actives raise or lower the signal
In short: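 Reporter transcripts from a GATA cis-regulated unit, among multiplexed reporters in transfected HepG2 cells, were measured by RT-PCR with capillary electrophoresis after 24 h dosing. Induction or loss scored relative to DMSO.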

Measured: AC50

O=C1CCCC1
not listed: [20]
inactive: all other assays above

CC(C)(C)c1ccc(OC(=O)c2ccccc2O)cc1
active: [3] 34.7 µM | [15] 7.32 µM
inactive: all other assays above

CC(C)(C)C1CCCCC1=O (stereo not given)
inactive: all assays above

C#CC1(O)CC[C@H]2[C@@H]3CCC4=CCCC[C@@H]4[C@H]3CC[C@@]21C (stereo not given in full)
active: [4] 1.24 µM | [8] 34 µM | [9] 49 µM | [14] 55.9 µM | [15] 0.0188 µM | [16] 62.5 µM
inactive: all other assays above

Cc1ccc(C2OC[C@@H]3OC(c4ccc(C)cc4)O[C@H]([C@H](O)CO)[C@@H]3O2)cc1 (stereo not given in full)
active: [6] 142 µM
not listed: [17]
inactive: all other assays above

c1ccc(CCCc2ccncc2)cc1
active: [3] 43.2 µM | [6] 37.7 µM | [7] 100 µM | [8] 93.3 µM | [16] 155 µM
not listed: [20]
inactive: all other assays above

c1ccc2c(c1)ccc1ncccc12
active: [3] 19.2 µM | [5] 7.77 µM | [7] 178 µM | [8] 76.4 µM | [9] 58 µM
inactive: all other assays above

COC(=O)/C=C/C(C)=C\C=C\C(C)=C\C=C\C=C(C)\C=C\C=C(C)\C=C\C(=O)O
inactive: all assays above

CC(=O)OCCC1CCCCC1
inactive: all assays above

COc1ccc([C@@H]2CC(=O)c3c(O)cc(O[C@@H]4O[C@H](CO[C@@H]5O[C@@H](C)[C@H](O)[C@@H](O)[C@H]5O)[C@@H](O)[C@H](O)[C@H]4O)cc3O2)cc1OC
inactive: all assays above

CC/C=C\C/C=C\C/C=C\CCCCCCCC(=O)O
active: [1] 173 µM | [4] 153 µM | [6] 161 µM | [11] 100 µM | [13] 103 µM
not listed: [17]
inactive: all other assays above

CC(C)(C)c1ccc(N)cc1
active: [15] 59.9 µM
inactive: all other assays above

O=C(c1ccccc1)c1ccc(O)c(O)c1O
active: [5] 84.4 µM | [15] 27 µM
inactive: all other assays above

CC(=O)OCC(C)OC(C)=O (stereo not given)
not listed: [17]
inactive: all other assays above
